In the supplement of paper PMC10849652:
About 7,900 targets were measured; listed, in parts, are those with a hit and a random draw of the rest. About 0.6% of all pairs of compound and target were hits.

Tests used:
Assay in all cases: log2 fold change, soluble protein after heating vs DMSO (PISA); higher = thermal stabilisation; K562 cells, 10 uM, 30 min; active = over 0.2 and 3.5 SD of the protein, either way, in both replicates (recomputed)
[1] = compound: CS(=O)(=O)c1ccc(-c2cnc(N)c(C(=O)Nc3ccccc3)n2)cc1
In short: (§1)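 K562 cells at 2×10^6 cells/mL were treated for 30 min with 10 μM compound, and aliquots were heated for 3 min over 48°C-58°C before pooling. Extraction used PBS with 0.5% NP-40 at 4°C, and soluble protein was the supernatant after 21,000xg for 90 min, measured by TMTpro 16plex LC-MS/MS with channel sums equalised. Thermal stability values, relative to control samples and from duplicates, are log2 fold changes.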

crizotinib = compound: C[C@@H](Oc1cc(-c2cnn(C3CCNCC3)c2)cnc1N)c1c(Cl)ccc(F)c1Cl [crizotinib]
In short: as §1

[2] = compound: C[C@@H]1COCCN1C2=NC(=NC(=C2)C3(CC3)S(=O)(=O)C)C4=C5C=CNC5=CC=C4
In short: as §1

[3] = compound: C[C@H](C1=CC=C(C=C1)C(=O)NC2=C3C=CNC3=NC=C2)N
In short: as §1

duvelisib = compound: C[C@H](Nc1ncnc2nc[nH]c12)c1cc2cccc(Cl)c2c(=O)n1-c1ccccc1 [duvelisib]
In short: as §1

gandotinib = compound: Cc1cc(Nc2cc(CN3CCOCC3)c3nc(C)c(Cc4ccc(Cl)cc4F)n3n2)n[nH]1 [gandotinib]
In short: as §1

tozasertib = compound: Cc1cc(Nc2cc(N3CCN(C)CC3)nc(Sc3ccc(NC(=O)C4CC4)cc3)n2)n[nH]1 [tozasertib]
In short: as §1

[4] = compound: Cc1cc(SCc2sc(-c3ccc(C(F)(F)F)cc3)nc2C)ccc1OCC(=O)O
In short: as §1

doramapimod = compound: Cc1ccc(-n2nc(C(C)(C)C)cc2NC(=O)Nc2ccc(OCCN3CCOCC3)c3ccccc23)cc1 [doramapimod]
In short: as §1

ispinesib = compound: Cc1ccc(C(=O)N(CCCN)[C@@H](c2nc3cc(Cl)ccc3c(=O)n2Cc2ccccc2)C(C)C)cc1 [ispinesib]
In short: as §1

Measured: log2 fold change

DNM2 (UniProt P50570)
inactive: [1] 0.017 | crizotinib -0.082 | [2] 0.062 | [3] -0.021 | duvelisib 0.05 | gandotinib -0.06 | tozasertib -0.071 | [4] 0.039 | doramapimod -0.039 | ispinesib -0.01

EIF3J (UniProt O75822)
inactive: [1] -0.024 | crizotinib -0.012 | [2] 0.009 | [3] -0.035 | duvelisib 0.048 | gandotinib -0.157 | tozasertib 0.038 | [4] 0.005 | doramapimod -0.022 | ispinesib 0.099

EXOC6 (UniProt Q8TAG9)
inactive: [1] 0.001 | crizotinib -0.206 | [2] -0.038 | [3] 0.033 | duvelisib -0.095 | gandotinib -0.098 | tozasertib 0.037 | [4] 0.1 | doramapimod 0.02
active: ispinesib -0.363

DHX40 (UniProt Q8IX18)
inactive: [1] 0.018 | crizotinib -0.109 | [2] -0.003 | [3] 0.03 | duvelisib 0.005 | gandotinib -0.079 | tozasertib -0.089 | [4] 0.01 | doramapimod 0.065 | ispinesib -0.215

EMD (UniProt P50402)
active: crizotinib -0.215
inactive: [1] 0.042 | [2] 0.019 | [3] 0.018 | duvelisib -0.033 | gandotinib -0.047 | tozasertib -0.049 | [4] 0.015 | doramapimod 0.018 | ispinesib -0.092

DHX36 (UniProt Q9H2U1)
inactive: [1] -0.071 | crizotinib -0.101 | [2] -0.062 | [3] 0.2 | duvelisib -0.029 | gandotinib 0.069 | tozasertib -0.047 | [4] 0.045 | doramapimod 0.051 | ispinesib -0.081

ERLIN2 (UniProt O94905)
inactive: [1] -0.017 | crizotinib -0.034 | [2] -0.167 | [3] 0.068 | duvelisib -0.032 | gandotinib -0.044 | tozasertib 0.009 | [4] 0.155 | doramapimod 0.057
active: ispinesib -0.251

EXTL2 (UniProt Q9UBQ6)
Sequence of UniProt Q9UBQ6 (Q9UBQ6 whole entry, looked up): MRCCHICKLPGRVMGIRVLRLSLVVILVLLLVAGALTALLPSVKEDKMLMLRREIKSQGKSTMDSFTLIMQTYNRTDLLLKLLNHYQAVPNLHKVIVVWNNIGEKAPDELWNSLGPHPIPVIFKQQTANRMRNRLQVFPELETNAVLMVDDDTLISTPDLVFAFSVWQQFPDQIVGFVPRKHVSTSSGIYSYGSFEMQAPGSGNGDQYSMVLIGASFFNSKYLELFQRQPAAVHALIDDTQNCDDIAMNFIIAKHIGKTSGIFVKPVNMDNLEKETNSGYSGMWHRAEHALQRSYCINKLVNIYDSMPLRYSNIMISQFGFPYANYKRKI
inactive: [1] 0.132 | crizotinib 0.111 | [2] 0.014 | [3] -0.227 | duvelisib -0.015 | gandotinib 0.068 | tozasertib 0.141 | [4] -0.046 | doramapimod -0.01 | ispinesib 0.108

DDX27 (UniProt Q96GQ7)
Sequence of UniProt Q96GQ7 (Q96GQ7 whole entry, looked up): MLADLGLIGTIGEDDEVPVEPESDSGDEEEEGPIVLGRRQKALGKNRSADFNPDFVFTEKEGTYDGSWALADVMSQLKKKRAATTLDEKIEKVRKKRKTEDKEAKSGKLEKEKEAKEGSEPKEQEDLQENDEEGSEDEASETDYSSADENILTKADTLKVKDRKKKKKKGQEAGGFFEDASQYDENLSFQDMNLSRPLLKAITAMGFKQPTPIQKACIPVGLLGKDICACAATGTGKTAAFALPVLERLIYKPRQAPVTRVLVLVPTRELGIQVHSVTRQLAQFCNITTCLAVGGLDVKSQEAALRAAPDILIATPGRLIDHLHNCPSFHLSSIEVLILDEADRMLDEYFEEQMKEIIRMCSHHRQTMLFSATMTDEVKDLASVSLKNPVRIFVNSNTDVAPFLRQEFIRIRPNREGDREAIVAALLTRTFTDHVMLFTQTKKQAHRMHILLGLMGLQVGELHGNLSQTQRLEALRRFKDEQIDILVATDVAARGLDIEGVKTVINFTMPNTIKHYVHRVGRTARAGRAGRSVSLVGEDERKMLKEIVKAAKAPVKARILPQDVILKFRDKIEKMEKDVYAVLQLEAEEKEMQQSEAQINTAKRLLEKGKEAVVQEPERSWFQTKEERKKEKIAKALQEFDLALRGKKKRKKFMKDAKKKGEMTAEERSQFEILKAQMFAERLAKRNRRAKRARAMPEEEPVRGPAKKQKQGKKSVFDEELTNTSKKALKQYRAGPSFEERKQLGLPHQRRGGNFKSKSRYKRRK
inactive: [1] -0.039 | crizotinib -0.037 | [2] -0.064 | [3] 0.37 | duvelisib -0.145 | gandotinib 0.073 | tozasertib -0.12 | [4] 0.071 | doramapimod 0.135 | ispinesib 0.004

EIF4E isoform 2 (UniProt P06730)
Sequence of UniProt P06730 (P06730 whole entry, looked up): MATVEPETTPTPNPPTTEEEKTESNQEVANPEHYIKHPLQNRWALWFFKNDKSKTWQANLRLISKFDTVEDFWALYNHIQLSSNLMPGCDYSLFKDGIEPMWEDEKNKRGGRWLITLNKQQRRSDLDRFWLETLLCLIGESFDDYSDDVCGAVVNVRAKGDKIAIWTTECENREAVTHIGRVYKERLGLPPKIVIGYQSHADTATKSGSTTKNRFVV
inactive: [1] 0.198 | crizotinib 0.165 | [3] -0.099 | duvelisib 0.143 | gandotinib -0.006 | tozasertib 0.003 | [4] -0.02 | doramapimod -0.045 | ispinesib 0.159
active: [2] 0.4

ESYT1 isoform 2 (UniProt Q9BSJ8)
inactive: [1] 0.021 | crizotinib -0.134 | [2] -0.076 | [3] 0.069 | duvelisib 0.014 | gandotinib 0.024 | tozasertib -0.017 | [4] 0.11 | doramapimod 0.083 | ispinesib -0.265

DDOST (UniProt P39656)
Sequence of UniProt P39656 (P39656 whole entry, looked up): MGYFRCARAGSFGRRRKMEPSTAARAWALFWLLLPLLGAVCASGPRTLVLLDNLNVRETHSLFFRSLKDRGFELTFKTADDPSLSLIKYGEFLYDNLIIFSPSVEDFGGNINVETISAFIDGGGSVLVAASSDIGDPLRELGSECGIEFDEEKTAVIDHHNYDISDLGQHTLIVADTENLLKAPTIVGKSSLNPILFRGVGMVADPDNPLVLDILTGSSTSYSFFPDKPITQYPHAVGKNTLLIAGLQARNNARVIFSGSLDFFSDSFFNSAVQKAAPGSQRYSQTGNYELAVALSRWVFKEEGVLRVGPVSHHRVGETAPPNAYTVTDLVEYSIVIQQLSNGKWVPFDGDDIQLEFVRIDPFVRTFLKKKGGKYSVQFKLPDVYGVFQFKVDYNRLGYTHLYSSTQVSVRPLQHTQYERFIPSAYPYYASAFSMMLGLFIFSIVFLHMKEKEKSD
inactive: [1] 0.014 | crizotinib -0.051 | [2] -0.065 | [3] -0.055 | duvelisib -0.074 | gandotinib 0.02 | tozasertib 0.022 | [4] -0.016 | doramapimod 0.005 | ispinesib 0.13

CYBA (UniProt P13498)
active: ispinesib -0.488
inactive: [1] 0.069 | crizotinib -0.108 | [2] 0.024 | [3] -0.045 | duvelisib 0.05 | gandotinib -0.231 | tozasertib -0.043 | [4] 0.04 | doramapimod 0.01

DHCR7 (UniProt Q9UBM7)
inactive: [1] -0.003 | crizotinib 0.192 | [2] -0.085 | [3] 0.089 | duvelisib -0.029 | gandotinib -0.304 | tozasertib -0.055 | [4] 0.051 | doramapimod 0.049 | ispinesib -0.056

DCUN1D1 (UniProt Q96GG9)
Sequence of UniProt Q96GG9 (Q96GG9 whole entry, looked up): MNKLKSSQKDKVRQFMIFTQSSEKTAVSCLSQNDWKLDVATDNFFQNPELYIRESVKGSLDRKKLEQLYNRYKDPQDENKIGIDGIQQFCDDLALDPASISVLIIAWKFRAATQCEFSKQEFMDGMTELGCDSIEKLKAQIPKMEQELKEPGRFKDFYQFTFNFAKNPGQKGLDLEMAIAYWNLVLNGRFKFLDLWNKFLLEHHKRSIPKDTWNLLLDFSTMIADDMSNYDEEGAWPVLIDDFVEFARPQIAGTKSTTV
inactive: [1] -0.027 | crizotinib -0.061 | [2] -0.047 | [3] -0.067 | duvelisib 0.004 | gandotinib -0.059 | tozasertib -0.004 | [4] 0.002 | doramapimod -0.053 | ispinesib 0.036

DHRS7B (UniProt Q6IAN0)
Sequence of UniProt Q6IAN0 (Q6IAN0 whole entry, looked up): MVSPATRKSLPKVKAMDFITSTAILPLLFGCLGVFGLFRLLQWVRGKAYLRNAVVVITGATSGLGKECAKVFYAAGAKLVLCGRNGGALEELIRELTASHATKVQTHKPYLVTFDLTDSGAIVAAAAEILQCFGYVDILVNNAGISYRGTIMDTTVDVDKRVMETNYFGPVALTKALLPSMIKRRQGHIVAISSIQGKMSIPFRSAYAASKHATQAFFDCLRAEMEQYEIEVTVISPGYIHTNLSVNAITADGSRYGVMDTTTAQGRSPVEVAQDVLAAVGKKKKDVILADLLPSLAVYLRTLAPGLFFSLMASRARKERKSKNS
active: ispinesib 0.367
inactive: [1] 0.066 | crizotinib 0.194 | [2] 0.003 | [3] -0.08 | duvelisib 0.097 | gandotinib -0.232 | tozasertib 0.033 | [4] 0.105 | doramapimod -0.006

CTSZ (UniProt Q9UBR2)
Sequence of UniProt Q9UBR2 (Q9UBR2 whole entry, looked up): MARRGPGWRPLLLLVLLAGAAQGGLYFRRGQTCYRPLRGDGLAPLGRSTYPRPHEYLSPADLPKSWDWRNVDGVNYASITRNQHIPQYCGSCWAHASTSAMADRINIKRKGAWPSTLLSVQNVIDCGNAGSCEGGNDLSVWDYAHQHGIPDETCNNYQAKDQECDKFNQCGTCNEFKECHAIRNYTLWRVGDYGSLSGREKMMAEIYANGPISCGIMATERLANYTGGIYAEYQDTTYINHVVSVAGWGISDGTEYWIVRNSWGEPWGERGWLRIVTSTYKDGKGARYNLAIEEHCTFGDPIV
active: ispinesib -0.481
inactive: [1] -0.001 | crizotinib -0.007 | [2] 0.021 | [3] -0.033 | duvelisib -0.037 | gandotinib 0.03 | tozasertib -0.015 | [4] -0.037 | doramapimod 0.05

ESS2 (UniProt Q96DF8)
Sequence of UniProt Q96DF8 (Q96DF8 whole entry, looked up): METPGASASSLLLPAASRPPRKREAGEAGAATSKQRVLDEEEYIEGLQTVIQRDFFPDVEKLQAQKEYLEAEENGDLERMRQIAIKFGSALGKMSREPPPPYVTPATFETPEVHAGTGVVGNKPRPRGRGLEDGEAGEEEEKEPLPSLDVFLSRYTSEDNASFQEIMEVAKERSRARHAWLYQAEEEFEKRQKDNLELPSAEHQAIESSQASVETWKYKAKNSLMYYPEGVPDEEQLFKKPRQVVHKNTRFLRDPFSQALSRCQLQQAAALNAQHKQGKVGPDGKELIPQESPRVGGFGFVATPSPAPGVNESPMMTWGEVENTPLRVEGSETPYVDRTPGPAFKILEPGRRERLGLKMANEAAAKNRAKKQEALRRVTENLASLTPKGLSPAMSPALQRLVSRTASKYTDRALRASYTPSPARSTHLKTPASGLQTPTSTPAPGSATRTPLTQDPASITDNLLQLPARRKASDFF
inactive: [1] -0.081 | crizotinib -0.079 | [2] 0.016 | [3] 0.031 | duvelisib -0.069 | gandotinib 0.004 | tozasertib -0.029 | [4] -0.044 | doramapimod 0.02 | ispinesib -0.053

DBNL isoform 3 (UniProt Q9UJU6)
inactive: [1] 0.041 | crizotinib -0.116 | [2] 0.073 | [3] -0.016 | duvelisib 0.037 | gandotinib -0.094 | tozasertib 0.048 | [4] -0.015 | doramapimod 0.054 | ispinesib -0.048

EDEM2 (UniProt Q9BV94)
inactive: [1] 0.036 | crizotinib 0.024 | [2] -0.119 | [3] 0.163 | duvelisib -0.074 | gandotinib -0.081 | tozasertib -0.015 | [4] 0.111 | doramapimod 0.065 | ispinesib -0.04

DHRS3 (UniProt O75911)
Sequence of UniProt O75911 (O75911 whole entry, looked up): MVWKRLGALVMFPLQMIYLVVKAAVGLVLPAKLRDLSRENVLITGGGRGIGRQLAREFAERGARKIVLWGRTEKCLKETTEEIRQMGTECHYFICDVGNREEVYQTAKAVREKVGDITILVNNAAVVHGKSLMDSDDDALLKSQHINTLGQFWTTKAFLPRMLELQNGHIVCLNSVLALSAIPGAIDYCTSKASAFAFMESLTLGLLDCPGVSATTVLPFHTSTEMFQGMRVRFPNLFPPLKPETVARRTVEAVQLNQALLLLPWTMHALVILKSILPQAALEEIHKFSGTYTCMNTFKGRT
inactive: [1] 0.083 | crizotinib 0.093 | [2] 0.115 | [3] 0.069 | duvelisib 0.027 | gandotinib -0.027 | tozasertib -0.089 | [4] -0.049 | doramapimod -0.037 | ispinesib 0.015

FAM122A (UniProt Q96E09)
inactive: [1] 0.077 | crizotinib -0.032 | [2] -0.267 | [3] -0.042 | duvelisib 0.059 | gandotinib -0.015 | tozasertib 0.038 | [4] -0.015 | doramapimod 0.014 | ispinesib 0

DDX39A (UniProt O00148)
inactive: [1] 0.062 | crizotinib -0.082 | [2] 0.079 | [3] 0.002 | duvelisib 0.051 | gandotinib -0.009 | tozasertib 0.043 | [4] 0.05 | doramapimod -0.069 | ispinesib -0.064

DCAF6 isoform 3 (UniProt Q58WW2)
inactive: [1] -0.008 | crizotinib 0.132 | [2] 0.026 | [3] -0.054 | duvelisib 0.025 | gandotinib -0.024 | tozasertib -0.034 | [4] -0.058 | doramapimod 0.056 | ispinesib 0.027

DTWD2 (UniProt Q8NBA8)
Sequence of UniProt Q8NBA8 (Q8NBA8 whole entry, looked up): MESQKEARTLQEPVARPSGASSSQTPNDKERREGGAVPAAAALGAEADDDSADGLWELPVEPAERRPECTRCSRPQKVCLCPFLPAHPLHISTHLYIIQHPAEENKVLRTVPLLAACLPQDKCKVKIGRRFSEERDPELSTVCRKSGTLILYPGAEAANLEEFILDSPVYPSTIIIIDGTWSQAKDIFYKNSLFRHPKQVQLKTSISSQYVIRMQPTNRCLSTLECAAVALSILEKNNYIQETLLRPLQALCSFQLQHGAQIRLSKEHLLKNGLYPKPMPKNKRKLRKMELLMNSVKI
inactive: [1] 0.06 | crizotinib 0.133 | [2] 0.137 | [3] -0.103 | duvelisib -0.036 | gandotinib 0.027 | tozasertib -0.019 | [4] 0 | doramapimod 0.009 | ispinesib -0.092

CUTA isoform 2 (UniProt O60888)
Sequence of UniProt O60888 (O60888 whole entry, looked up): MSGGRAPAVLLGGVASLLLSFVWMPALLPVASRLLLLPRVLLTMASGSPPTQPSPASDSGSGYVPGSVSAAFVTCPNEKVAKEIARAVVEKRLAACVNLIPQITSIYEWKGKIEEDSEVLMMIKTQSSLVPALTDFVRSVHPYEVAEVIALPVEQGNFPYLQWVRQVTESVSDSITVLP
inactive: [1] 0.073 | crizotinib -0.045 | [2] 0.021 | [3] -0.001 | duvelisib 0.01 | gandotinib 0.131 | tozasertib -0.05 | [4] -0.049 | doramapimod -0.019 | ispinesib 0.109

EDC4 (UniProt Q6P2E9)
inactive: [1] -0.064 | crizotinib 0.179 | [2] 0.003 | [3] -0.092 | duvelisib 0.003 | gandotinib -0.18 | tozasertib 0.061 | [4] 0.033 | doramapimod 0.005 | ispinesib -0.031

DOHH (UniProt Q9BU89)
Sequence of UniProt Q9BU89 (Q9BU89 whole entry, looked up): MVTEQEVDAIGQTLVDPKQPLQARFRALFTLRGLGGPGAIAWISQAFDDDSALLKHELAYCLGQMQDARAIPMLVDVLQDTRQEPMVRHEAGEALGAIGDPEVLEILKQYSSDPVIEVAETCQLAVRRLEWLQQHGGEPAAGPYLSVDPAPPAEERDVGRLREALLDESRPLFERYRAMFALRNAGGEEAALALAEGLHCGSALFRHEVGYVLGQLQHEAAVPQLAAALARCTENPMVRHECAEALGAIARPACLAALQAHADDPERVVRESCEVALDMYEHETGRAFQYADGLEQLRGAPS
inactive: [1] 0.049 | crizotinib 0.06 | [2] 0.287 | [3] -0.154 | duvelisib 0.055 | gandotinib 0.029 | tozasertib 0.127 | [4] 0.022 | doramapimod 0.005 | ispinesib -0.015

EEF1AKNMT (UniProt Q8N6R0)
Sequence of UniProt Q8N6R0 (Q8N6R0 whole entry, looked up): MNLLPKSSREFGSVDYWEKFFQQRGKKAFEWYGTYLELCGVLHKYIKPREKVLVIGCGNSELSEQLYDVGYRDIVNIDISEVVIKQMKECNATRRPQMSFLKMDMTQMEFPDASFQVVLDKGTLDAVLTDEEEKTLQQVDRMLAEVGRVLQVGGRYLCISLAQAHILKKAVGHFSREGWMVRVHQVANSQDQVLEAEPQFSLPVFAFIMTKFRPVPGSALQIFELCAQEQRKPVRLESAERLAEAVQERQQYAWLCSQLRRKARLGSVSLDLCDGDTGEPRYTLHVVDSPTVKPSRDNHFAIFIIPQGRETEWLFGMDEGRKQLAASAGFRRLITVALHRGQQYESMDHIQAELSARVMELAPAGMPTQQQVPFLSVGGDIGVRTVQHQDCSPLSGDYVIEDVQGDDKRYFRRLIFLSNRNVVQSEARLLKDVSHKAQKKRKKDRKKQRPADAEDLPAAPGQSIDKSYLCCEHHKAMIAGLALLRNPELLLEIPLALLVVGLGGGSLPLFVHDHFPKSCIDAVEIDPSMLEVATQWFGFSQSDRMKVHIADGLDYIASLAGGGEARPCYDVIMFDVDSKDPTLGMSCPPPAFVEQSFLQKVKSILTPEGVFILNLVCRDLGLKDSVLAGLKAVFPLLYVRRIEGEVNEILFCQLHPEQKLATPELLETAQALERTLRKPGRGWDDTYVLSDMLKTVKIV
inactive: [1] -0.011 | crizotinib -0.059 | [2] 0.006 | [3] 0.111 | duvelisib -0.047 | gandotinib -0.09 | tozasertib 0.071 | [4] 0.153 | doramapimod 0.077 | ispinesib -0.072
